In the supplement of paper PMC10849652:
About 8,800 targets were measured; listed, in parts, are those with a hit and a random draw of the rest. About 0.5% of all pairs of compound and target were hits.

How the values were obtained:
Assay in all cases: log2 fold change, soluble protein after heating vs DMSO (PISA); higher = thermal stabilisation; K562 lysate, 10 uM; active = over 0.2 and 3.5 SD of the protein, either way, in both replicates (recomputed)
[1] = compound: CS(=O)(=O)CCNCc1ccc(-c2ccc3ncnc(Nc4ccc(OCc5cccc(F)c5)c(Cl)c4)c3c2)o1 [lapatinib]
In short: (§1)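 Pellets of K562 cells were dounce-homogenised in PBS pH 7.4 with 1 mM MgCl2, and the crude extract was held at 1 mg/mL protein for a 30 min treatment with 10 μM compound. Aliquots were heated for 3 min over 48°C-58°C and pooled before NP-40 was added to 0.5% at 4°C. The supernatant from 21,000xg for 90 min was quantified by TMTpro 16plex LC-MS/MS with channel sums equalised. Values are reported from duplicates as log-two fold change in thermal stability relative to solvent controls.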

[2] = compound: CS(=O)(=O)N1CCN(Cc2cc3nc(-c4cccc5[nH]ncc45)nc(N4CCOCC4)c3s2)CC1 [pictilisib]
In short: as §1

[3] = compound: C[C@@H](Oc1cc(-c2cnn(C3CCNCC3)c2)cnc1N)c1c(Cl)ccc(F)c1Cl [crizotinib]
In short: as §1

[4] = compound: C[C@H](C1=CC=C(C=C1)C(=O)NC2=C3C=CNC3=NC=C2)N
In short: as §1

[5] = compound: C[C@H](Nc1ncnc2nc[nH]c12)c1cc2cccc(Cl)c2c(=O)n1-c1ccccc1 [duvelisib]
In short: as §1

[6] = compound: Cc1cc(Nc2cc(CN3CCOCC3)c3nc(C)c(Cc4ccc(Cl)cc4F)n3n2)n[nH]1 [gandotinib]
In short: as §1

[7] = compound: Cc1cc(Nc2cc(N3CCN(C)CC3)nc(Sc3ccc(NC(=O)C4CC4)cc3)n2)n[nH]1 [tozasertib]
In short: as §1

[8] = compound: Cc1ccc(-n2nc(C(C)(C)C)cc2NC(=O)Nc2ccc(OCCN3CCOCC3)c3ccccc23)cc1 [doramapimod]
In short: as §1

[9] = compound: Cc1ccc(NC(=O)c2ccc(CN3CC[C@H](N(C)C)C3)c(C(F)(F)F)c2)cc1Nc1nccc(-c2cncnc2)n1 [bafetinib]
In short: as §1

[10] = compound: Cc1cccc(CC(=O)N2CCc3c2ccc(-c2cn(C)c4ncnc(N)c24)c3F)n1
In short: as §1

[11] = compound: Cc1cn(-c2cc(NC(=O)c3ccc(C)c(Nc4nccc(-c5cccnc5)n4)c3)cc(C(F)(F)F)c2)cn1 [nilotinib]
In short: as §1

[12] = compound: Cc1nc(Nc2n[nH]c3c2CN(C(=O)N[C@H](CN(C)C)c2ccccc2)C3(C)C)c2sccc2n1
In short: as §1

[13] = compound: Cc1nc(Nc2ncc(C(=O)Nc3c(C)cccc3Cl)s2)cc(N2CCN(CCO)CC2)n1 [dasatinib]
In short: as §1

[14] = compound: Cc1ncc(-c2ccnc(Nc3ccc(S(C)(=O)=O)cc3)n2)n1C(C)C
In short: as §1

[15] = compound: Cn1cc(-c2ccc3c(c2)CCN3C(=O)Cc2cccc(C(F)(F)F)c2)c2c(N)ncnc21
In short: as §1

[16] = compound: Cn1cc(CNCC2CCN(c3ncc(C(=O)NO)cn3)CC2)c2ccccc21 [quisinostat]
In short: as §1

[17] = compound: Cn1cncc1[C@@](N)(c1ccc(Cl)cc1)c1ccc2c(c1)c(-c1cccc(Cl)c1)cc(=O)n2C [tipifarnib]
In short: as §1

[18] = compound: NC(=O)Nc1cc(-c2cccc(F)c2)sc1C(=O)N[C@H]1CCCNC1
In short: as §1

[19] = compound: NC(=O)c1cnc(N[C@@H]2CCCC[C@@H]2N)nc1Nc1cccc(-n2nccn2)c1
In short: as §1

[20] = compound: NC1(c2ccc(-c3nc4ccn5c(=O)[nH]nc5c4cc3-c3ccccc3)cc2)CCC1
In short: as §1

Measured: log2 fold change

MRPL27 (UniProt Q9P0M9)
inactive: [1] 0.02 | [2] 0.017 | [3] -0.046 | [5] 0.02 | [6] -0.249 | [7] 0.029 | [8] 0.011 | [9] 0.012 | [10] -0.076 | [11] -0.112 | [12] 0.027 | [13] 0.089 | [14] -0.039 | [15] 0.091 | [16] -0.012 | [17] 0.015 | [18] -0.006 | [19] 0.072 | [20] -0.064
active: [4] 0.658

MAPKAPK3 (UniProt Q16644)
UniProt Q16644, sequence (Q16644 whole entry, looked up): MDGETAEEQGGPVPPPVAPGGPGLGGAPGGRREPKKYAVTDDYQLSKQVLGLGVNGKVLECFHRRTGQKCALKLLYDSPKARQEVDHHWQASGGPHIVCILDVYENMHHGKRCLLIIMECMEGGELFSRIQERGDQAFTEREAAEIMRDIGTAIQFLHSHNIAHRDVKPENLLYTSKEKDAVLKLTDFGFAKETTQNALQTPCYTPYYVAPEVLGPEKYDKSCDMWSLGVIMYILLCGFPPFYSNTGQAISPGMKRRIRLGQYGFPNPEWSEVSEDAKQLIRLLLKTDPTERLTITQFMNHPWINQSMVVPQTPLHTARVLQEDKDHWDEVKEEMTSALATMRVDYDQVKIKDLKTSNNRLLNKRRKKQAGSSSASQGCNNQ
inactive: [1] 0 | [2] -0.013 | [3] -0.026 | [4] 0.034 | [5] -0.038 | [6] -0.044 | [7] 0.046 | [8] -0.025 | [9] 0.026 | [10] -0.014 | [11] -0.024 | [12] 0.077 | [13] 0.023 | [14] -0.058 | [15] 0.016 | [16] 0.01 | [17] 0.017 | [18] 0.021 | [19] 0.013 | [20] 0.009

LYRM4 (UniProt Q9HD34)
UniProt Q9HD34, sequence (Q9HD34 whole entry, looked up): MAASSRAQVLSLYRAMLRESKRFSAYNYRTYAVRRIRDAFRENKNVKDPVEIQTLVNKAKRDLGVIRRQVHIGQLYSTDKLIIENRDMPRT
inactive: [1] -0.036 | [2] -0.026 | [3] -0.034 | [5] 0.031 | [6] -0.095 | [7] -0.021 | [8] -0.047 | [9] 0.008 | [10] -0.007 | [11] 0.009 | [12] -0.031 | [13] -0.061 | [14] 0.052 | [15] -0.028 | [16] -0.093 | [17] -0.028 | [18] 0.054 | [19] -0.036 | [20] -0.005
active: [4] 0.413

MED10 (UniProt Q9BTT4)
UniProt Q9BTT4, sequence (Q9BTT4 whole entry, looked up): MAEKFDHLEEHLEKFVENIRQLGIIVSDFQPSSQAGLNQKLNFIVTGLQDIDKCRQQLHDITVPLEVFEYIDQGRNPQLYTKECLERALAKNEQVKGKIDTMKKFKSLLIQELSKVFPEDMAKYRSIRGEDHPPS
inactive: [1] 0.107 | [2] 0.232 | [3] 0.016 | [4] -0.024 | [5] 0.016 | [6] 0.04 | [7] -0.057 | [8] 0.014 | [9] 0.187 | [10] 0.055 | [11] 0.042 | [12] -0.012 | [13] 0.031 | [14] -0.021 | [15] 0.043 | [16] 0.04 | [17] -0.066 | [18] -0.082 | [19] 0.025 | [20] -0.045

MAP4 isoform 5 (UniProt P27816)
inactive: [1] -0.089 | [2] -0.008 | [3] -0.034 | [5] 0.159 | [7] 0.008 | [8] -0.061 | [9] 0.081 | [11] -0.168 | [12] -0.029 | [13] -0.371 | [14] 0.291 | [15] 0.029 | [16] -0.036 | [17] -0.101 | [18] 0.03 | [19] -0.02 | [20] -0.213

MCUB (UniProt Q9NWR8)
UniProt Q9NWR8, sequence (Q9NWR8 whole entry, looked up): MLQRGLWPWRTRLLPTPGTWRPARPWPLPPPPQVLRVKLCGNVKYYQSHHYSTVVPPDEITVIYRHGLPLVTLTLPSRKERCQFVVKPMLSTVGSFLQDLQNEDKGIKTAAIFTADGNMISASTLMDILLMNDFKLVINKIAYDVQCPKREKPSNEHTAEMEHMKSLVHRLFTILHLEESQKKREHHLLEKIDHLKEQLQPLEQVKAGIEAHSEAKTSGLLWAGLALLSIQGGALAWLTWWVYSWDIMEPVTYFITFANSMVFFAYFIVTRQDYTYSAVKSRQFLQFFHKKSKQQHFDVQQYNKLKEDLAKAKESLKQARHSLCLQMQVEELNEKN
inactive: [1] 0.044 | [2] 0.088 | [3] -0.17 | [4] 0.187 | [5] -0.018 | [6] -0.347 | [8] 0.05 | [9] -0.045 | [10] -0.016 | [11] -0.142 | [12] 0.119 | [13] 0.075 | [14] -0.12 | [15] 0.122 | [16] -0.262 | [17] -0.112 | [18] 0.143 | [19] -0.008 | [20] -0.014

MAP4K5 (UniProt Q9Y4K4)
inactive: [1] -0.035 | [2] 0.044 | [4] 0.013 | [5] -0.021 | [6] 0.055 | [7] 0.152 | [8] -0.04 | [9] -0.046 | [10] 0.112 | [11] -0.035 | [12] 0 | [14] -0.007 | [15] 0.105 | [16] -0.245 | [17] 0.082 | [19] -0.029 | [20] 0.11
active: [13] 0.528 | [18] 0.468

MAPK14 (UniProt Q16539)
UniProt Q16539, sequence (Q16539 whole entry, looked up): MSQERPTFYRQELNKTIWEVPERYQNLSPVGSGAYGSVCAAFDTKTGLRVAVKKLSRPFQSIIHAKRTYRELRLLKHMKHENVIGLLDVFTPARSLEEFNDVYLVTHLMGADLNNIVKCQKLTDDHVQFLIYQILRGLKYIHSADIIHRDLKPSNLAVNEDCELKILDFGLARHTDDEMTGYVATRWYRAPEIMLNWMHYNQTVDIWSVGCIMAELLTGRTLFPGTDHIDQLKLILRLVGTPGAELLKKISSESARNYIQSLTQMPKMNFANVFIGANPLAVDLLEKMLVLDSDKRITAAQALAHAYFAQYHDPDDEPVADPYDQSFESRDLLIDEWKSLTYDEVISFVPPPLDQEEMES
active: [9] 1.03 | [13] 0.984
inactive: [1] -0.047 | [2] -0.004 | [3] -0.094 | [4] -0.034 | [5] -0.026 | [6] -0.037 | [7] 0.009 | [10] 0.015 | [11] 0.563 | [12] 0.038 | [14] 0.069 | [15] -0.029 | [16] -0.025 | [17] -0.137 | [18] -0.012 | [19] -0.005 | [20] -0.042

LEPROT (UniProt O15243)
UniProt O15243, sequence (O15243 whole entry, looked up): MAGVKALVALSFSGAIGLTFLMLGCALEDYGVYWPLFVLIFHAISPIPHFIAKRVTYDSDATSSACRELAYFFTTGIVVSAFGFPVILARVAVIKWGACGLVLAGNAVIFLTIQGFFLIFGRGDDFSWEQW
inactive: [1] -0.058 | [2] 0 | [3] -0.069 | [4] -0.019 | [6] 0.054 | [7] -0.116 | [8] 0 | [9] -0.067 | [10] 0.056 | [16] -0.089 | [18] 0.092 | [19] -0.147 | [20] 0.024

KNL1 (UniProt Q8NG31)
inactive: [1] 0.007 | [2] -0.031 | [3] -0.015 | [4] -0.011 | [5] -0.001 | [6] -0.032 | [7] -0.027 | [8] 0.008 | [9] -0.017 | [10] 0.016 | [11] 0.011 | [12] -0.004 | [13] -0.014 | [14] 0.02 | [15] 0.012 | [16] -0.048 | [17] -0.06 | [18] 0.023 | [19] 0.024 | [20] -0.001

MAP3K4 (UniProt Q9Y6R4)
inactive: [1] -0.02 | [2] 0.009 | [3] 0.033 | [4] 0.064 | [5] -0.017 | [6] 0.034 | [7] 0.092 | [8] 0.073 | [9] -0.031 | [10] -0.041 | [11] 0.003 | [12] 0.206 | [14] 0.095 | [15] 0.132 | [16] -0.078 | [17] -0.015 | [18] 0.203 | [19] 0.045 | [20] -0.021
active: [13] 0.485

MAST4 (UniProt O15021)
inactive: [1] -0.12 | [2] 0.122 | [3] 0.079 | [4] -0.065 | [5] -0.089 | [6] 0.374 | [7] 0.274 | [8] -0.121 | [9] -0.103 | [10] 0.017 | [11] -0.078 | [12] 0.114 | [13] 0.001 | [14] 0.08 | [15] 0.04 | [16] 0.104 | [17] 0.012 | [18] 0.073 | [19] 0.021 | [20] 0.059

KIF15 (UniProt Q9NS87)
UniProt Q9NS87, sequence (Q9NS87 whole entry, looked up): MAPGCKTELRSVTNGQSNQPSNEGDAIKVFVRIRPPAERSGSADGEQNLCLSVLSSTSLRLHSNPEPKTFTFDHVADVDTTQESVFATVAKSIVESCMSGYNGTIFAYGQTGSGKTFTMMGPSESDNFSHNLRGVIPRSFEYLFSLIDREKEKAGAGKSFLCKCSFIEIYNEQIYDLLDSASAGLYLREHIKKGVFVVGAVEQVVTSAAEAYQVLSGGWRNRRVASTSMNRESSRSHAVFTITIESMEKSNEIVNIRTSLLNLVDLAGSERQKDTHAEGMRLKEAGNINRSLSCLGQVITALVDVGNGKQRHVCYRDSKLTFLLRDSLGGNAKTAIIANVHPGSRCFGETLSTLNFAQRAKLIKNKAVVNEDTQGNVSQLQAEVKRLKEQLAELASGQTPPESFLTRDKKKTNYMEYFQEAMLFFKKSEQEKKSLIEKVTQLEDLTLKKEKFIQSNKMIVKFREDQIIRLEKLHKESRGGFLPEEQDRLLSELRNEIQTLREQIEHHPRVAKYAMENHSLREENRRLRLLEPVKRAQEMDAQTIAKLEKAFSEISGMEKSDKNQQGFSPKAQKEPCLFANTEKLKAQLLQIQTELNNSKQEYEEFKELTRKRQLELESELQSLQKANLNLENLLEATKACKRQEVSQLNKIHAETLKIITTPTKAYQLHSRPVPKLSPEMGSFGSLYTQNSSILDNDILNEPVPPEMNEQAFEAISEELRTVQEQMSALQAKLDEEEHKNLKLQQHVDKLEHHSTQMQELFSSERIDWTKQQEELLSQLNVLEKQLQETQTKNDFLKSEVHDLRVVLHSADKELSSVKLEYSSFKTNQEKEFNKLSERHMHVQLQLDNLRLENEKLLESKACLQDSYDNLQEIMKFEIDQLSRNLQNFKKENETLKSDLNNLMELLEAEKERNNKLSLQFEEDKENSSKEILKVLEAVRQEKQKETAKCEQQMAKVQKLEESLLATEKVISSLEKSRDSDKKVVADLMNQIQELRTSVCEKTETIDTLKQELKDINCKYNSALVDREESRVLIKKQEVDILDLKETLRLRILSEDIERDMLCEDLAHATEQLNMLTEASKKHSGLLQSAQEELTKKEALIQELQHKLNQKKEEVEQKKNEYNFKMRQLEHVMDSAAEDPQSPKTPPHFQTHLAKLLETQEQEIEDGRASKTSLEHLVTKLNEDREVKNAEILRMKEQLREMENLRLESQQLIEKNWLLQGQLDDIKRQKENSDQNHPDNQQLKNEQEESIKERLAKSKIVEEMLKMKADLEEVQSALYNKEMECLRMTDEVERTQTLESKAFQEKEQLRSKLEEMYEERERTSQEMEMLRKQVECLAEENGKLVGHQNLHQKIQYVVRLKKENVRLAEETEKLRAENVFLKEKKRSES
inactive: [1] -0.02 | [2] 0.006 | [3] -0.017 | [4] 0 | [5] -0.002 | [6] -0.017 | [7] 0.008 | [8] 0.006 | [9] -0.025 | [10] 0.033 | [11] -0.038 | [12] -0.003 | [13] -0.03 | [14] 0.052 | [15] 0.044 | [16] -0.058 | [17] 0.008 | [18] 0.003 | [19] 0.011 | [20] 0

LIMK2 isoform 3 (UniProt P53671)
active: [4] 0.626
inactive: [1] 0.029 | [2] 0.112 | [3] -0.138 | [5] -0.035 | [6] -0.144 | [7] 0.01 | [8] 0.109 | [9] -0.108 | [10] -0.037 | [11] 0.074 | [12] 0.06 | [13] -0.126 | [14] 0.07 | [15] -0.099 | [16] -0.003 | [17] -0.05 | [18] -0.066 | [19] -0.064 | [20] 0.008

LRRC7 (UniProt Q96NW7)
UniProt Q96NW7, sequence (Q96NW7 whole entry, looked up): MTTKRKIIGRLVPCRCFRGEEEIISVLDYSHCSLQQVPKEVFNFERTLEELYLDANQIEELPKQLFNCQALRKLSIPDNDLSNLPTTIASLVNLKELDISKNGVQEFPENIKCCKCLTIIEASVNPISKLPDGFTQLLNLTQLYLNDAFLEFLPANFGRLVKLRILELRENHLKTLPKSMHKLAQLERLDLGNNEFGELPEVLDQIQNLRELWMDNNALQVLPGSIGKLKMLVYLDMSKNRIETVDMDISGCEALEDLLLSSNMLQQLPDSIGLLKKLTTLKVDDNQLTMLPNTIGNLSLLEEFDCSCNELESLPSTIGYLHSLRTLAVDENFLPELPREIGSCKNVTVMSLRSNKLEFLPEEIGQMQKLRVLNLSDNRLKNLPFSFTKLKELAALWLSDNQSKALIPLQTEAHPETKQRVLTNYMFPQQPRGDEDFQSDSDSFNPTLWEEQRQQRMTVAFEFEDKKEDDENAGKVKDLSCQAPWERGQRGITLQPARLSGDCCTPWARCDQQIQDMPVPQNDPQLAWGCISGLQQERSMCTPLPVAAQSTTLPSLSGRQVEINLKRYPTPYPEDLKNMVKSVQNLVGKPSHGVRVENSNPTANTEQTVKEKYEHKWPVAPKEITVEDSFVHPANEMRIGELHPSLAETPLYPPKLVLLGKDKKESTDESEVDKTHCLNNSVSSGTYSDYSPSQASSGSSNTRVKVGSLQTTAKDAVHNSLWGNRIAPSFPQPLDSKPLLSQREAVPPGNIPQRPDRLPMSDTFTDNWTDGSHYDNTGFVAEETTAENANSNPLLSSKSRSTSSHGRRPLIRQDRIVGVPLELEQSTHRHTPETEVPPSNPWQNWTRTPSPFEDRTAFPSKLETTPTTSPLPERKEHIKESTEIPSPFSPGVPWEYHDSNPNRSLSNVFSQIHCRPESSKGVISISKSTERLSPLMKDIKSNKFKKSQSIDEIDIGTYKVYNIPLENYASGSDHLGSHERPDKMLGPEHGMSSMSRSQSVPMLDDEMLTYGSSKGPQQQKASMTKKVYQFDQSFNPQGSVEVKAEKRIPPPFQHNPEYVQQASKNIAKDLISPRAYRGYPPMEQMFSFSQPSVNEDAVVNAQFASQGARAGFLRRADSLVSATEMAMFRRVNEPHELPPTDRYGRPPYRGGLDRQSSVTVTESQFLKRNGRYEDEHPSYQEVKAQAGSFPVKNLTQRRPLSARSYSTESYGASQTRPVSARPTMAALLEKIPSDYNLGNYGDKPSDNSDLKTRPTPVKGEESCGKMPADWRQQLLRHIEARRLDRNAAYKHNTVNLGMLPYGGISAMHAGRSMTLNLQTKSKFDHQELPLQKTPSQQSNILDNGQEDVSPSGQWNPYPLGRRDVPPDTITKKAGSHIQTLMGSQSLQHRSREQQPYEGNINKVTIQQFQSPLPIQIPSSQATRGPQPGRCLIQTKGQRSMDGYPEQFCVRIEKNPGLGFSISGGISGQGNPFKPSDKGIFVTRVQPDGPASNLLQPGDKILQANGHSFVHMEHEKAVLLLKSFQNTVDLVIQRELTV
inactive: [1] -0.048 | [2] 0.041 | [3] 0.065 | [4] -0.025 | [5] 0.083 | [6] -0.07 | [7] -0.018 | [8] 0.001 | [9] 0.112 | [10] 0.093 | [13] 0.059 | [15] -0.043 | [16] 0.128 | [18] -0.009 | [19] 0.069

MAPK1 (UniProt P28482)
inactive: [1] -0.018 | [2] 0.005 | [3] 0.065 | [4] -0.004 | [5] 0.004 | [6] 0.036 | [7] -0.01 | [8] -0.013 | [9] 0.004 | [10] -0.061 | [11] -0.042 | [12] 0.205 | [13] -0.014 | [14] 0.091 | [15] -0.01 | [16] 0.07 | [17] 0.011 | [18] 0.01 | [19] 0.088 | [20] 0.003

MED17 (UniProt Q9NVC6)
UniProt Q9NVC6, sequence (Q9NVC6 whole entry, looked up): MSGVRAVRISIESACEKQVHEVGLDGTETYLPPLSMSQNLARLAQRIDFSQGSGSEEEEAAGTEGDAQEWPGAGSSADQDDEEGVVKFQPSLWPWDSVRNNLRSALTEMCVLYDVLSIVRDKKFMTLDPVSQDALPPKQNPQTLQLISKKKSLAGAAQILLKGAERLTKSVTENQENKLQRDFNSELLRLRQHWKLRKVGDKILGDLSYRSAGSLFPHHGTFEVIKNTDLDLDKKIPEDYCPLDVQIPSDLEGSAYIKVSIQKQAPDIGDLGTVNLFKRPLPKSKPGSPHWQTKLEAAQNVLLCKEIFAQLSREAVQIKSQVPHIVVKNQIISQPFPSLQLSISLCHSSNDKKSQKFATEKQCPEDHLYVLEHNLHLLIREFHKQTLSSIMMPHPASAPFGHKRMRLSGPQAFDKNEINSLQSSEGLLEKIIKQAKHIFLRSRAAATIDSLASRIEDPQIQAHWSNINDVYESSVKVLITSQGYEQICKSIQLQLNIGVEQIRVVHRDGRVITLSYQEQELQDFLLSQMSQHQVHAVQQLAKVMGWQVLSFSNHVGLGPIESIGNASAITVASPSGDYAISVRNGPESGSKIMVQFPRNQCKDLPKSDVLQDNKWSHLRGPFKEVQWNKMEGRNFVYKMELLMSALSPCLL
inactive: [1] 0.003 | [2] 0.018 | [3] -0.029 | [4] -0.058 | [5] -0.005 | [6] -0.037 | [7] -0.043 | [8] 0.008 | [9] -0.005 | [10] 0.034 | [11] -0.011 | [12] 0.036 | [13] -0.033 | [14] -0.116 | [15] -0.014 | [16] -0.033 | [17] -0.075 | [18] 0.019 | [19] 0.038 | [20] 0.005
